Test results from publication PMC7826789 (International Journal of Molecular Sciences, 2021).

Tests used:
Conditions in all cases: Compound Concentration (nM):1000
[1] = system: CSNK2A2
[2] = system: T1, CTK
T1 construct: gene MATK

[3] = system: DAPK1
[4] = system: DAPK2
[5] = system: DAPK3
[6] = system: T2, DCAMKL1
T2 construct: gene DCLK1

[7] = system: T3, DCAMKL2
T3 construct: gene DCLK2

[8] = system: T4, DCAMKL3
T4 construct: gene DCLK3

[9] = system: DDR1
[10] = system: DDR2
[11] = system: T5, DLK
T5 construct: gene MAP3K12

[12] = system: T6, DMPK2
T6 construct: gene CDC42BPG

[13] = system: DMPK
[14] = system: T7, DRAK1
T7 construct: gene STK17A

[15] = system: T8, DRAK2
T8 construct: gene STK17B

[16] = system: DYRK1A
[17] = system: DYRK1B
[18] = system: DYRK2
[19] = system: EGFR(E746-A750del)
[20] = system: EGFR(G719C)
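Note: KINOMEscan scanMAX binding as percent activity remaining versus control; lower means stronger binding.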

Row | SMILES | Percent Control [1] [%] | Percent Control [2] [%] | Percent Control [3] [%] | Percent Control [4] [%] | Percent Control [5] [%] | Percent Control [6] [%] | Percent Control [7] [%] | Percent Control [8] [%] | Percent Control [9] [%] | Percent Control [10] [%] | Percent Control [11] [%] | Percent Control [12] [%] | Percent Control [13] [%] | Percent Control [14] [%] | Percent Control [15] [%] | Percent Control [16] [%] | Percent Control [17] [%] | Percent Control [18] [%] | Percent Control [19] [%] | Percent Control [20] [%]
1 | COc1ccc2[nH]c3c4[nH]c5ccc(OC)cc5c4c4c(c3c2c1)C(=O)NC4=O [GW296115X] | 56 | 93 | 22 | 4.9 | 4.8 | 90 | 90 | 19 | 77 | 72 | 77 | 84 | 56 | 0.4 | 2.2 | 48 | 79 | 50 | 20 | 64
2 | NS(=O)(=O)c1ccc(N/N=C2\C(=O)Nc3ccc(Cl)cc32)cc1 [GW280670X] | 54 | 100 | 100 | 100 | 100 | 94 | 100 | 100 | 100 | 100 | 96 | 100 | 100 | 100 | 100 | 100 | 100 | 93 | 100 | 100
3 | COc1cc(/C=N/Nc2ncnc3[nH]ncc23)ccc1O [GW578748X] | 7.7 | 97 | 78 | 75 | 48 | 68 | 100 | 68 | 100 | 100 | 71 | 100 | 100 | 7 | 9.9 | 12 | 69 | 2.5 | 90 | 52
4 | NS(=O)(=O)c1ccc(Nc2ncc(-c3ccccc3)o2)cc1 [GW572399X] | 53 | 100 | 100 | 100 | 100 | 83 | 100 | 100 | 100 | 100 | 81 | 100 | 100 | 85 | 100 | 92 | 81 | 57 | 98 | 100
5 | COC(=O)Nc1nc2ccc(Oc3ccc(NC(=O)Nc4cc(C(F)(F)F)ccc4F)cc3)cc2s1.Cl [GW693917A] | 68 | 91 | 95 | 100 | 100 | 95 | 86 | 100 | 0 | 5.8 | 64 | 73 | 100 | 100 | 99 | 82 | 100 | 62 | 88 | 98
6 | O=C1Nc2ccc(C(=O)c3ccco3)cc2C1=Cc1cc(Cl)c(O)c(Cl)c1 [GW406108X] | 19 | 92 | 22 | 9.2 | 10 | 80 | 94 | 100 | 100 | 93 | 42 | 100 | 100 | 80 | 32 | 0.4 | 1.9 | 41 | 86 | 73
7 | COc1cccc(-c2c[nH]c3c(N/N=C/c4ccncc4)ncnc23)c1 [GW814408X] | 1.5 | 100 | 100 | 100 | 100 | 100 | 100 | 56 | 86 | 60 | 87 | 82 | 100 | 17 | 32 | 7.6 | 24 | 8.3 | 12 | 27
8 | Cl.O=C(O[C@H]1CN[C@H](C#Cc2cc3ncnc(Nc4ccc5c(cnn5Cc5ccccc5)c4)c3s2)C1)N1CCOCC1 [GSK200398A] | 70 | 89 | 95 | 100 | 100 | 82 | 100 | 100 | 92 | 100 | 71 | 100 | 100 | 89 | 99 | 76 | 100 | 84 | 38 | 0.1
9 | CN(C)CCNC(=O)Nc1ccc(N(C)c2ccnc(Nc3ccc(CS(C)(=O)=O)cc3)n2)cc1.Cl [GW830900A] | 62 | 86 | 94 | 100 | 100 | 89 | 100 | 100 | 73 | 17 | 67 | 91 | 100 | 100 | 100 | 100 | 100 | 85 | 92 | 96
10 | COc1cc2ncn(-c3cc(O[C@H](C)c4ccccc4Cl)c(C(N)=O)s3)c2cc1OC [GSK237701A] | 34 | 78 | 55 | 81 | 79 | 77 | 100 | 100 | 100 | 74 | 59 | 91 | 100 | 100 | 89 | 92 | 100 | 68 | 85 | 64
